Results taken from PubChem BioAssay (NCATS).
Records with an inconclusive call do not appear. Where a call stands in place of a potency, no number is given. Unmarked numbers belong to inactive results. The source made the active and inactive calls. Calls come from the whole dose curve; as a rule, active = well fitted inhibition curve with a large enough effect; inconclusive = small, poorly fitted or top-dose-only effect; inactive = no such curve, though single readings can be large or run the other way. Where a SMILES comes first, the peptide text is derived from it. [ ]: non-standard residue; d: D form. 2Abz = Nc1ccccc1C(=O)O

Legend:
[1] = system: Zika virus NS2B-NS3 protease (unlinked complex); experiment: Primary screen GU Rhodamine qHTS for Zika virus inhibitors: Unlinked NS2B-NS3 protease assay (AID 1347159); conditions: Recombinant ZIKV NS2B-NS3 protease, Rhodamine110 substrate fluorescence; series mostly up to 107 µM; note: nearly all actives have a fitted effect of over 60% in size; note: potency is the fitted concentration of half-maximal effect
How it was run: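 Percent inhibition came from the 15-min rise in Rhodamine110 fluorescence (1.5 microM substrate, ~15% conversion), normalized to no-inhibitor and no-enzyme wells and Hill-fitted. Unlinked protease, 25 nM, pH 8.0 Tris buffer; compounds up to 114 microM, 15-min preincubation.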

[2] = system: Zika virus NS2B-NS3 protease (linked construct); experiment: Primary screen NINDS Rhodamine qHTS for Zika virus inhibitors (AID 1347160); conditions: purified NS2B-NS3 protease, Rhodamine110 substrate fluorescence; series mostly up to 57.1 µM; note: nearly all actives have a fitted effect of over 55% in size
How it was run: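 Rhodamine110-peptide cleavage (1.5 µM substrate) by 25 nM linked NS2B-NS3 enzyme at pH 8.0 (Tris, Tween 20), after 15 min RT preincubation with compounds; 15-min fluorescence change normalized to controls and Hill-fitted.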

| Structure (SMILES) | activity change, negative = inhibition [1] | activity change, negative = inhibition [2] | Potency [1] | Potency [2] |
| --- | --- | --- | --- | --- |
| C=CC(C)(O)CC/C=C(/C)C(=O)OC1C(OC2OCC(OC3OC(CO)C(O)C(O)C3O)C(OC3OCC(O)C(OC4OC(C)C(O)C(O)C4O)C3O)C2O)COC(OC(=O)C23CCC(C)(C)CC2C2=CCC4C5(C)CCC(OC6OC(CO)C(OC7OC(CO)C(O)C(OC8OCC(O)C(O)C8O)C7O)C(O)C6O)C(C)(C)C5CCC4(C)C2(C)CC3O)C1O (stereo not drawn) | 23.5% [at 19.1 µM] | 4.71% [at 10.7 µM] |  |  |
| CC(=O)c1c(O)cc2c(c1C)C(=O)CC(O)C2 (stereo not drawn) |  |  | inactive | inactive |
| CCC(C)C1NC(=O)C2CCCN2C(=O)C(C(C)C)NC(=O)c2ccccc2NC(=O)C(Cc2ccc(O)cc2)NC(=O)C(C)NC(=O)C(C(C)O)NC1=O (stereo not drawn) (cyclo([2Abz]VPITAY); configuration not given here) |  |  | inactive | inactive |
| CCOc1cc2ncc(C#N)c(Nc3ccc(OCc4ccccn4)c(Cl)c3)c2cc1NC(=O)/C=C/CN(C)C |  |  | inactive | inactive |
| CC(C)C1=CC2=CCC3[C@](C)(CCC[C@@]3(C)C(=O)O)C2CC1O (stereo partly drawn) |  |  | inactive | inactive |
| CC1OC(OC2C(CO)OC(OCC3OC(OC(=O)C45CCC(C)(C)CC4C4=CCC6C7(C)CCC(OC8OC(C(=O)O)C(O)C(OC9OC(CO)C(O)C(O)C9O)C8O)C(C)(C)C7CCC6(C)C4(C)CC5)C(O)C(O)C3O)C(O)C2O)C(O)C(O)C1O (stereo not drawn) | 16.6% [at 19.1 µM] | 9.74% [at 10.7 µM] |  |  |
| COC(=O)C1(Cc2ccc(O)cc2)OC(=O)C(OC)=C1c1ccc(O)cc1 (stereo not drawn) |  |  | inactive | inactive |
| COc1cc(O[C@@H]2O[C@H](CO)[C@@H](O)[C@H](O)[C@H]2O)c(CCC(=O)OC[C@H]2O[C@@H](Oc3cc(OC)c(C4OC(=O)C(C)(O)C4O)cc3CCC(=O)O)[C@H](O)[C@@H](O)[C@@H]2O)cc1C1OC(=O)C(C)(O)C1O (stereo partly drawn) |  |  | inactive | inactive |
| COc1ccc(/C=C/C(=O)O[C@@H]2[C@@H](O)[C@H](C)O[C@@H](OC3C4C=COC(O[C@@H]5O[C@H](CO)[C@@H](O)[C@H](O)[C@H]5O)C4C4(CO)OC34)[C@@H]2O)cc1OC (stereo partly drawn) |  |  | inactive | inactive |
| CC(=O)OC1C(O)C(C)=C(CCC(C)CC(=O)O)C2(C)CCCC(C)(C)C12 (stereo not drawn) |  |  | inactive | inactive |
| COc1cc(/C=C/C(=O)OC2CC(OC(C)=O)C(OC(C)=O)C3C2CCC2C(=O)OC(c4ccoc4)CC23C)ccc1O[C@@H]1O[C@H](CO)[C@@H](O)[C@H](O)[C@H]1O (stereo partly drawn) |  |  | inactive | inactive |
| COc1cc(/C=C/C(=O)OC(C)(C)C(OC2OC(CO)C(O)C(O)C2O)C(=O)OCc2ccc(OC3OC(CO)C(O)C(O)C3O)cc2)ccc1O (stereo not drawn) |  |  | inactive | inactive |
| CC(C)[C@@H](C)/C=C/[C@@H](C)[C@H]1CC[C@H]2C3=CC=C4C[C@@H](O)CC[C@]4(C)[C@H]3CC[C@]12C |  |  | inactive | inactive |
| NS(=O)(=O)OC[C@@H]1C[C@@H](n2ccc3c(N[C@H]4CCc5ccccc54)ncnc32)C[C@@H]1O |  |  | inactive | inactive |
| Cc1cc(C)c(S(=O)(=O)N(Cc2ccc(-c3cccc(S(C)(=O)=O)c3)cc2)Cc2ccc(C(F)(F)F)o2)c(C)c1 |  |  | inactive | inactive |
| C=C[C@H]1[C@H](O[C@@H]2O[C@H](CO[C@@H]3OC[C@](O)(CO)[C@H]3O)[C@@H](O)[C@H](O)[C@H]2O)OC=C2C(=O)OCC[C@H]21 |  |  | inactive | inactive |
| COCCCNCC1COc2ccccc2O1 (stereo not drawn) |  |  | inactive | inactive |
| C[C@]1(OC(=O)/C=C/c2ccccc2)C[C@H](O)[C@]2(O)C=CO[C@@H](O[C@@H]3O[C@H](CO)[C@@H](O)[C@H](O)[C@H]3O)C12 (stereo partly drawn) |  |  | inactive | inactive |
| CN1C(=O)c2ccccc2-n2c(nc3ccccc3c2=O)/C1=C/c1ccccc1 |  |  | inactive | inactive |
| CCCn1cnc2c(NCc3ccccc3)nc(N[C@H](CC)CO)nc21 |  |  | inactive | inactive |
| CC12CC34C=CC(=O)C(C)(CCC(=O)O)C3C(CC1C4)O2 (stereo not drawn) |  |  | inactive | inactive |
| CC(C)Nc1cc(-c2c[nH]c(C(=O)N[C@H](CO)c3cccc(Cl)c3)c2)c(Cl)cn1 |  |  | 44.7 µM (active) | inactive |
| C=CC(C)(C)O[C@@H]1O[C@H](CO[C@@H]2OC[C@](O)(CO)[C@H]2O)[C@@H](O)[C@H](O)[C@H]1O |  |  | inactive | inactive |
| CC1(CCC(=O)O)C(=O)C=CC23CC4CC(OC4(C)C2O)C13 (stereo not drawn) |  |  | inactive | inactive |
